Records with an inconclusive call do not appear. Calls of active or inactive are those of the source. Unless noted, calls come from the whole dose curve; as a rule, active = well fitted curve in the direction sought with a large enough effect; inconclusive = small, poorly fitted or top-dose-only effect, or another doubt; inactive = no such curve, though single readings can be large; an effect the other way counts as inactive or inconclusive.
Columns and labels:
[1] = target: Lysosomal acid glucosylceramidase (Homo sapiens) (UniProt P04062); test: Glucocerebrosidase-p2 (AID 348; in the data active = potency below about 10 µM; note: potency is the fitted concentration of half-maximal effect); details: purified GBA, blue fluorogenic substrate, 40 min
Lysosomal acid glucosylceramidase (Homo sapiens), sequence (P04062 whole entry, looked up): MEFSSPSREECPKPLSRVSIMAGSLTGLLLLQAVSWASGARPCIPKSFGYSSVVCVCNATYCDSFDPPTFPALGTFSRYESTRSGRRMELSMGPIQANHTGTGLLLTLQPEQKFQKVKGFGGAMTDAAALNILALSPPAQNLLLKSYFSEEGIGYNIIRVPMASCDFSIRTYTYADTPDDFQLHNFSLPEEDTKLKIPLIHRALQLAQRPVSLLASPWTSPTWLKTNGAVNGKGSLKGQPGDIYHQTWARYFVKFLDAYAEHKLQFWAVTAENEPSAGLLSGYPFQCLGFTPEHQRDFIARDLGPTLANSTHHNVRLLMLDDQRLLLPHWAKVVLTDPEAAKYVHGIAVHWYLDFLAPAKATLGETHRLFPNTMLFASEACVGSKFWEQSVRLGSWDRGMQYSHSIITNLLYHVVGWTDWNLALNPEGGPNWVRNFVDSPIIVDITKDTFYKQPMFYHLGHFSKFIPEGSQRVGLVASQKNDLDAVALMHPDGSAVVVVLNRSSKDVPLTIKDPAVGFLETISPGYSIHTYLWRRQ
Procedure, shortened: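 Compounds titrated from 0.6 nM upwards against 0.2 nM enzyme in pH 5.9 citric acid/KH2PO4, taurocholate, tween-20; blue fluorogenic substrate 80 uM, 40 min room temperature, stopped and read Ex 365/Em 440 for AC50.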

[2] = AP1 Signaling Pathway (AID 357; active = well fitted curve in either direction with a large enough effect, not every such curve was filed as active;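 note: ME-180 reporter cells stimulated with EGF at its EC50 level; % is set by controls: 0 for no effect and ±100 for the full control effect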); details: ME-180 AP-1-bla reporter, EGF-induced, beta-lactamase ratio, 5 h; at 7.69 µM (top of the series) unless noted
Procedure, shortened: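 Cells are seeded overnight, exposed to compound titrations and an EC50 level of EGF for 5 hours at 37 °C, then loaded with CCF4 dye for 2.5 hours. Beta-lactamase activity under the AP-1 element is read as a blue/green ratio.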

[3] = target: Cytochrome P450 1A2 (Homo sapiens) (UniProt P05177); test: p450-cyp1a2 (AID 410; calls by dose curve; note: potency is the fitted concentration of half-maximal effect); details: recombinant CYP1A2, luciferin-ME demethylation, luminescence; series mostly up to 57 µM
Cytochrome P450 1A2 (Homo sapiens), sequence (P05177 whole entry, looked up): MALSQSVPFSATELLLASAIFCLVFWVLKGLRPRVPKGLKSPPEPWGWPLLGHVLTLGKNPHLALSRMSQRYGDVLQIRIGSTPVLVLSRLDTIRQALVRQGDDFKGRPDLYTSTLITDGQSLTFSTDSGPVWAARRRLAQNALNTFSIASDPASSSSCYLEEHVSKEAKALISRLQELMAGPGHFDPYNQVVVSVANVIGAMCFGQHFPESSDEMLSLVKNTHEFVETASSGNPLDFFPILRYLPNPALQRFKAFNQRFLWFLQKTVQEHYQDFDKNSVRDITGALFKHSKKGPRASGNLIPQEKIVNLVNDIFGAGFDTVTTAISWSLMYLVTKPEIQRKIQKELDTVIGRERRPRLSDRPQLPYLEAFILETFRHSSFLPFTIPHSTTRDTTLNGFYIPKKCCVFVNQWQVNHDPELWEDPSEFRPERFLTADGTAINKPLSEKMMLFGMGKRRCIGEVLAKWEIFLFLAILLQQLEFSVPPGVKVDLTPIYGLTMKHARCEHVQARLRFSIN
Procedure, shortened: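 Human CYP1A2 (20nM) demethylated Luciferin-ME at its Km (100uM) in 100mM KPO4. After 10 min compound preincubation, NADPH regeneration ran the reaction 60 min at room temperature. Luciferin was read by luminescence, normalized to 57 uM furafylline.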

[4] = NFAT Signaling Pathway (AID 444; active = well fitted curve in either direction with a large enough effect, not every such curve was filed as active;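 note: carbachol stimulus at about its EC50 of 1 µM final; % is set by controls: 0 for no effect and ±100 for the full control effect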); details: Jurkat NFAT-bla M1, carbachol, beta-lactamase ratio, 5 h; at 7.69 µM (top of the series) unless noted
Procedure, shortened: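 Jurkat cells with NFAT-driven β-lactamase reporter and co-expressed M1 receptor, stimulated with carbachol (final 1 uM, ~EC50), compound titration, 5 h at 37 °C. CCF4 loaded 1 h at RT; 460/530 nm ratio gave %activity and AC50.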

[5] = target: Glucocorticoid receptor (Homo sapiens) (UniProt P04150); test: GR-GFP Redistribution (AID 450;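 active = compounds whose dose series gives a full or clear partial fitted curve of increased nuclear translocation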; note: potency is the fitted concentration of half-maximal effect); details: U2OS GR-GFP nuclear translocation, laser cytometry, 2 h
Glucocorticoid receptor (Homo sapiens), sequence (P04150 whole entry, looked up, the tested form may be a part): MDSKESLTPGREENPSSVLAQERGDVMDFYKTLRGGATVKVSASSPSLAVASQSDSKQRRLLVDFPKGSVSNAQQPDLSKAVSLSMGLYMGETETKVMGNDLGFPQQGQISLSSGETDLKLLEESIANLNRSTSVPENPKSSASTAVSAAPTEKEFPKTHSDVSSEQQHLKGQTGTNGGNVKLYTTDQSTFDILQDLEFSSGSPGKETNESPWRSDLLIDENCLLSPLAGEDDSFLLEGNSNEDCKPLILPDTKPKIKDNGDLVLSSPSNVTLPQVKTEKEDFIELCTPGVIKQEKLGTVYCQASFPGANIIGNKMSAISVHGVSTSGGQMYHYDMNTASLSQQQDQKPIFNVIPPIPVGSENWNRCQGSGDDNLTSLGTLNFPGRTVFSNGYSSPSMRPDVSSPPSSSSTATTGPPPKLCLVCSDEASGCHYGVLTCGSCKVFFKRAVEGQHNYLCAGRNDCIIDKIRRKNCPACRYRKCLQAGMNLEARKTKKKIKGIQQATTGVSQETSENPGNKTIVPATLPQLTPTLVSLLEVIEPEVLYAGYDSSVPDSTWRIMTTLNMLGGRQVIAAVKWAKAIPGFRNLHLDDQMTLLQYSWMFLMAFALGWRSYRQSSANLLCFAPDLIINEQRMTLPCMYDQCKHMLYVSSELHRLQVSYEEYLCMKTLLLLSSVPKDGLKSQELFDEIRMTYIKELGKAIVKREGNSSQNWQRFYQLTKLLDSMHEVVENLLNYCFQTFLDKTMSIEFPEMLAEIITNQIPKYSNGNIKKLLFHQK

[6] = target: Glucocorticoid receptor (Homo sapiens) (UniProt P04150); test: GR-EFC Redistribution (AID 451; calls by dose curve; note: potency is the fitted concentration of half-maximal effect); details: CHO-K1 GR-EFC translocation, beta-gal luminescence, 2 h
Procedure, shortened: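 CHO-K1 cells expressing nuclear EA and GR-ED fragments of b-gal; compounds titrated up to 46 uM final, 2 h at 37 C. GR nuclear translocation read as complemented b-gal luminescence after 1 h RT detection.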

[7] = target: Mitogen-activated protein kinase 10 (Mus musculus) (UniProt Q61831); test: JNK3 AlphaScreen Assay (AID 530; active = well fitted curve in either direction with a large enough effect, not every such curve was filed as active;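 note: kinase came from lysate of stimulated human HepG2 cells; signal reports phosphorylation of biotinylated GST-cJun 1-79 at Ser73 with 10 µM ATP; % is set by controls: 0 for no effect and ±100 for the full control effect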); details: JNK3 lysate, c-Jun phosphorylation; series mostly up to 57.1 µM
Procedure, shortened: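 qHTS format: compounds tested as titrations against IL-1beta/TNF-alpha-activated HepG2 lysate JNK3 with biotin-GST-cJun substrate and 10 uM ATP at room temperature. Loss of anti-phospho-cJun AlphaScreen signal indicates inhibition.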

[8] = target: 3',5'-cyclic-AMP phosphodiesterase 4B (Homo sapiens) (UniProt Q07343); test: qHTS Assay for Inhibitors of PDE-IV (AID 607; active = well fitted activation curve with a large enough effect in the main read-out, with a control signal flat, not every such curve was filed as active; note: % of control where 0% means no effect); details: HEK293 ACTOne CNG channel cells, membrane potential fluorescence; series mostly up to 22.9 µM
3',5'-cyclic-AMP phosphodiesterase 4B (Homo sapiens), sequence (Q07343 whole entry, looked up): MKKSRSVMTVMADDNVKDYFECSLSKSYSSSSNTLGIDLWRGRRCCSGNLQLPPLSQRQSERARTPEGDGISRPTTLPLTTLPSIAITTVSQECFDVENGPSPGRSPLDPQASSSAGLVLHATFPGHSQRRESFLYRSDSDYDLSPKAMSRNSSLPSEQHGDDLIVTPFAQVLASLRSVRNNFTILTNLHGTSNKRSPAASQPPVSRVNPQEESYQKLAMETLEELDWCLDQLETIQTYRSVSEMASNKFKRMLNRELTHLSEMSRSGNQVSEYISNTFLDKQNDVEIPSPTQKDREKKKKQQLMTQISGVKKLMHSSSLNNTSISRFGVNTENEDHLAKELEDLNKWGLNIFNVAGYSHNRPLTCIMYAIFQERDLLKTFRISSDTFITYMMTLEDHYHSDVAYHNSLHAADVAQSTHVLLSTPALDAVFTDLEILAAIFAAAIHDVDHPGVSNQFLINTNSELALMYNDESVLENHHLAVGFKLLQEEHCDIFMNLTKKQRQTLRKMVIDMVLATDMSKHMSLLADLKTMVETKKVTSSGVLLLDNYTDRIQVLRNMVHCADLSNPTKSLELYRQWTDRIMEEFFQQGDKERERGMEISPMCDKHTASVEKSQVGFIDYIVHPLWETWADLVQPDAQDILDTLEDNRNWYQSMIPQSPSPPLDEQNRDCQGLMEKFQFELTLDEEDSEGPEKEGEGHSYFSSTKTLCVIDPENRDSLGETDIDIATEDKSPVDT
Procedure, shortened: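 ACTOne HEK293 cells carry a modified cAMP-gated CNG channel and express endogenous PDE4; plated 1000 cells/well, compounds up to 22.9 uM final. Membrane-potential dye fluorescence (ex 535/em 590) was read; parental cells received 10 uM forskolin + 100 uM RO 20-1724.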

[9] = qHTS Assay for Lipid Storage Modulators (AID 1519; calls by dose curve); details: Drosophila S3 cells, BODIPY lipid droplet/cell ratio, laser cytometry, cells loaded with oleic acid; for activity change, negative = inhibition: at 57.5 µM (top of the series)
Procedure, shortened: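 Cells seeded at 5,000 per well were treated with compounds over a concentration series and loaded with oleic acid (400 uM, as added). Lipid droplet fluorescence (488 nm excitation, 500-530 nm channel) was read by laser-scanning cytometry and normalized to 20 uM Triacsin C.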

[10] = target: Dual specificity protein kinase CLK4 (Homo sapiens) (UniProt Q9HAZ1); test: qHTS Assay for Inhibitors of CDC-like Kinase 4 (Kinase-Glo Assay) (AID 1770); details: recombinant Clk4, Kinase-Glo ATP depletion luminescence; series mostly up to 66.7 µM; note: nearly all actives have a fitted effect of over 65% in size; note: potency is the fitted concentration of half-maximal effect
Dual specificity protein kinase CLK4 (Homo sapiens), sequence (Q9HAZ1 whole entry, looked up): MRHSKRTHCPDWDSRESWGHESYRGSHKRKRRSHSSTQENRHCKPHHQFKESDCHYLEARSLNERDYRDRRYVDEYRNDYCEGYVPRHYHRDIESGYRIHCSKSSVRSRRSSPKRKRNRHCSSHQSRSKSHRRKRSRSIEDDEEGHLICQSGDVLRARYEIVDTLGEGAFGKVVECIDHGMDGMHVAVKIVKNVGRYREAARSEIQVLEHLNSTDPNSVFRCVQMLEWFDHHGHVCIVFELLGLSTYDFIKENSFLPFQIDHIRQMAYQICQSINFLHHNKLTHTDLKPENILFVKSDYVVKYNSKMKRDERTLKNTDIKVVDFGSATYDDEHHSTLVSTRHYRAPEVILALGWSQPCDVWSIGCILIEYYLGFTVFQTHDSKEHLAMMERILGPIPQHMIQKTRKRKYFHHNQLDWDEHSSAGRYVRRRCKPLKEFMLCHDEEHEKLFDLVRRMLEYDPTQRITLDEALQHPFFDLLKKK
Procedure, shortened: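 25 nM Clk4 with 100 uM RS repeat peptide and 1 uM ATP (final) in Tris pH7.5, 10 mM MgCl2, 4.5 h at room temperature. Remaining ATP measured by Kinase-Glo luciferase luminescence.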

[11] = target: Dual specificity protein kinase CLK4 (Homo sapiens) (UniProt Q9HAZ1); test: qHTS Assay for Inhibitors of CDC-like Kinase 4 (ADP-Glo Assay) (AID 1771); details: recombinant CLK4, ADP-Glo luminescence; series mostly up to 80 µM; note: nearly all actives have a fitted effect of over 70% in size; note: potency is the fitted concentration of half-maximal effect
Procedure, shortened: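 Clk4 (25 nM) was incubated 1 hr at room temperature with 100 uM RS repeat peptide and 1 uM ATP in buffer with 2 mM MgCl2, 0.5 mM EGTA, 2.5 mM DTT. ADP formed was quantified by ADP-Glo luminescence.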

[12] = target: Dual specificity protein kinase CLK4 (Homo sapiens) (UniProt Q9HAZ1); test: qHTS Assay for Inhibitors of CDC-like Kinase 4 (ADP-FP Assay) (AID 1795); details: Transcreener ADP fluorescence polarization; series mostly up to 50 µM; note: nearly all actives have a fitted effect of over 60% in size; note: potency is the fitted concentration of half-maximal effect
Procedure, shortened: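 Recombinant Clk4 (6.25 nM) phosphorylated 100 uM RS repeat peptide with 1 uM ATP in 25 mM Tris pH 7.5, 10 mM MgCl2, 0.5 mM EGTA, 2.5 mM DTT, 0.01% Triton X-100 for 1 h. ADP was detected by Transcreener ADP2 competitive fluorescence polarization after 30 min at room temperature.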

[13] = target: Ubiquitin carboxyl-terminal hydrolase 1 (Homo sapiens) (UniProt O94782); test: Inhibitors of USP1/UAF1: Pilot qHTS (AID 504865); details: purified USP1/UAF1, Ub-rhodamine cleavage fluorescence; series mostly up to 54.9 µM;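 note: rhodamine fluorescence freed from ubiquitin-rhodamine substrate followed over time; top concentration of the series differs between compounds; % is set by controls: 0 for no effect and ±100 for the full control effect; nearly all actives have a fitted effect of over 35% in size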
Ubiquitin carboxyl-terminal hydrolase 1 (Homo sapiens), sequence (O94782 whole entry, looked up): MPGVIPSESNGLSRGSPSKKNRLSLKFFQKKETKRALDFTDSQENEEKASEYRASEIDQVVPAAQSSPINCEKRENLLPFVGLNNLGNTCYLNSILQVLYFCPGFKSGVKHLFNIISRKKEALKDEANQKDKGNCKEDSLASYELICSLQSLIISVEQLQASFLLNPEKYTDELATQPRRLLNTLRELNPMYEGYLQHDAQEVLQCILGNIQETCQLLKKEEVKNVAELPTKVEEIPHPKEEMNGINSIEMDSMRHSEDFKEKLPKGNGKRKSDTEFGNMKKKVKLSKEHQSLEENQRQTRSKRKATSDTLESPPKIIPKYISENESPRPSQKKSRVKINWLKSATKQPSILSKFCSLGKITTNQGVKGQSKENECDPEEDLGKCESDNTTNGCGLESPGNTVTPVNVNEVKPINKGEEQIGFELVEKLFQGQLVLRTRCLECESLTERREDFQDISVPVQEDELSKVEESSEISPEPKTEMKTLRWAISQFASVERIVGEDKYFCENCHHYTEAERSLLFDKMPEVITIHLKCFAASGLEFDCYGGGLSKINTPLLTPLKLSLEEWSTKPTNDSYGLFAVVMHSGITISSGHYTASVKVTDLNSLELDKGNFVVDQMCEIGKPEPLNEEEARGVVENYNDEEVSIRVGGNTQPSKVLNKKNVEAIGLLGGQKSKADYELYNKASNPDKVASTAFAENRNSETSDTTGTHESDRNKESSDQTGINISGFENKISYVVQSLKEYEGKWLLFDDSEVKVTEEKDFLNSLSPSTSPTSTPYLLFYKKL
Procedure, shortened: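 USP1/UAF1 complex at 1 nM preincubated 15 min at room temperature with compound, then Ub-Rho substrate added at 150 nM final. Fluorescence (480/540 nm) read kinetically in 50 mM HEPES pH 7.8, 0.5 mM EDTA, 1 mM TCEP, 0.1 mg/ml BSA, 0.01% Tween-20.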

[14] = Primary qHTS for small molecule stabilizers of the endoplasmic reticulum resident proteome: Secreted ER Calcium Modulated Protein (SERCaMP) assay (AID 1508630); details: SH-SY5Y GLuc-SERCaMP (Gaussia luciferase released on ER calcium loss) secretion, thapsigargin, luminescence; series mostly up to 38.4 µM; note: % is set by controls: 0 for no effect and ±100 for the full control effect
Procedure, shortened: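 GLuc-SERCaMP-expressing SH-SY5Y cells, pretreated 16 h with compound, are challenged with thapsigargin to empty ER calcium stores; after 4 h, coelenterazine is added directly to the medium and luminescence is imaged.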

[15] = Stat Signaling Pathway (AID 446; active = well fitted curve in either direction with a large enough effect, not every such curve was filed as active); details: ME-180 SIE beta-lactamase reporter, IL-6 stimulated, 5 h; at 7.69 µM (top of the series) unless noted
Procedure, shortened: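 ME-180 SIE-bla cells; overnight plating; cpd + IL-6 40 pM, 5 h, 37 C; LiveBLAzer 2.5 h RT; 460/530 nm emission ratio. Normalized to 300 pM IL-6 and 125 nM JAK inhibitor controls.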

[16] = target: Cytochrome P450 3A4 (Homo sapiens) (UniProt P08684); test: qHTS Assay for Activators of Cytochrome P450 3A4 (AID 885); details: recombinant CYP3A4, Luciferin-PPXE luminescence, 60 min; series mostly up to 57.1 µM; note: nearly all actives have a fitted effect of over 65% in size
Cytochrome P450 3A4 (Homo sapiens), sequence (P08684 whole entry, looked up): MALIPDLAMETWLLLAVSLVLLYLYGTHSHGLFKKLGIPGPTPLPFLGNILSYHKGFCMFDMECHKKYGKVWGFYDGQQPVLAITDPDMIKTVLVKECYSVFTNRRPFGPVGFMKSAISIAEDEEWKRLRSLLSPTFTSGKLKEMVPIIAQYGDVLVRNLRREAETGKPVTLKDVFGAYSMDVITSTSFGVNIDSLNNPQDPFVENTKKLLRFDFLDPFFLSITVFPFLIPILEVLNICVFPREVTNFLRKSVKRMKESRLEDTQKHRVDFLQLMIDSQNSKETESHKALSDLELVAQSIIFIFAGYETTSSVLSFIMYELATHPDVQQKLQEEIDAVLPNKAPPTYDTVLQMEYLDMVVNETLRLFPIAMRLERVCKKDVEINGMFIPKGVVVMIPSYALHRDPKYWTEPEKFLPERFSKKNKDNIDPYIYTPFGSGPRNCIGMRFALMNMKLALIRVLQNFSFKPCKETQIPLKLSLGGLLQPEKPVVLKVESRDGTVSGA
Procedure, shortened: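 20nM CYP3A4 + 25uM Luciferin-PPXE (=KM), 200mM KPO4; cpd 10 min RT; NADPH regen, 60 min RT; stop w/ detection buffer, 20 min; luminescence. Normalized to 57 uM ketoconazole.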

[17] = measured here: cell count channel max response
[18] = measured here: lipid channel max response

Row | Structure (SMILES) | Potency [1] | activity change, negative = inhibition [2] | Potency [3] | activity change, negative = inhibition [4] | Potency [5] | Potency [6] | outcome [7] | Potency [8] | activity change, negative = inhibition [9] | max response [9, 17] [%] | max response [9, 18] [%] | Potency [10] | Potency [11] | Potency [12] | Potency [13] | Potency [14] | activity, negative = inhibition [15] | Potency [16]
1 | COCCn1c(=O)c(-c2cc(F)cc(F)c2)nc2cnc(N3CCOCC3)nc21 | > 11.4 µM (inactive) | 11.2% (inactive) | 12.6 µM (active) | 18.8% (inactive) | > 9.22 µM (inactive) | > 46 µM (inactive) | inactive | inactive | 6.45% (inactive) | 22.1 | 26.7 | inactive | inactive | inactive | inactive | inactive |  | 
2 | NCCn1c(=O)c(CCc2ccccc2)nc2cncnc21 | > 11.4 µM (inactive) | -1.99% (inactive) | 12.6 µM (active) | -4.68% (inactive) |  | > 46 µM (inactive) | inactive | inactive | 4.81% (inactive) | 26.7 | 29.9 | inactive | inactive | inactive | inactive | inactive | -4.77% (inactive) | inactive
3 | Cc1cnc(CNc2ncnc3ccc(-c4ccoc4)cc23)cn1 | > 11.4 µM (inactive) | -14.2% (inactive) | 12.6 µM (active) | -6.73% (inactive) | > 46 µM (inactive) | > 46 µM (inactive) | inactive | inactive | 0.59% (inactive) | 20.6 | 16.4 | 0.251 µM (active) | 0.224 µM (active) | 0.224 µM (active) | inactive | inactive | -13.1% (inactive) | inactive

— PubChem BioAssay (NCATS)
